Test results taken from PubChem BioAssay (Tox21).
Inconclusive results are not listed. Calls of active or inactive are those of the source. Unless noted, calls come from the whole dose curve.

How the values were obtained:
[1] = Nuclear factor erythroid 2-related factor 2/antioxidant responsive element (Nrf2/ARE) small molecule agonists: luciferase reporter gene qHTS assay in human keratinocytes (AID 1919969); note: nearly all actives have a fitted effect of over 35% in size
[2] = target: Gonadotropin-releasing hormone receptor (Homo sapiens) (UniProt P30968); experiment: Human gonadotropin-releasing hormone receptor (GnRHR) small molecule agonists, calcium flux assay in GnRHR-HEK293 cells (AID 1920063); note: nearly all actives have a fitted effect of over 35% in size
Chain of Gonadotropin-releasing hormone receptor (Homo sapiens) (P30968 whole entry, looked up): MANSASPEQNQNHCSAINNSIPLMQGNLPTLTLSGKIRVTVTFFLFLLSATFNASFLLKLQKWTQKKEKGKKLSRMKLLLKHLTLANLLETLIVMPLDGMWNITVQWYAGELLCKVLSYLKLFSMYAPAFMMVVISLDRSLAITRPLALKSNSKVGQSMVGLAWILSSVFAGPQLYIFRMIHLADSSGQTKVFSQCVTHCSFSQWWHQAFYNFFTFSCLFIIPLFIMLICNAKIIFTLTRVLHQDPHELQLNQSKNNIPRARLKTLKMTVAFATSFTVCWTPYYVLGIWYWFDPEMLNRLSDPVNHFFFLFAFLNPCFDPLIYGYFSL
Outline: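 Tox21-format agonist screen using human GnRHR-expressing HEK293 cells and a fluorescent calcium dye; kinetic 3-min fluorescence reading after compound addition, 15-point concentration series run in triplicate.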

[3] = target: KiSS-1 receptor (Homo sapiens) (UniProt Q969F8); experiment: Human kisspeptin (KISS1R) small molecule agonists, calcium flux assay in KISS1R-HEK293 cells (AID 1920064; active = well fitted activation curve with a large enough effect in the repeat runs)
Chain of KiSS-1 receptor (Homo sapiens) (Q969F8 whole entry, looked up): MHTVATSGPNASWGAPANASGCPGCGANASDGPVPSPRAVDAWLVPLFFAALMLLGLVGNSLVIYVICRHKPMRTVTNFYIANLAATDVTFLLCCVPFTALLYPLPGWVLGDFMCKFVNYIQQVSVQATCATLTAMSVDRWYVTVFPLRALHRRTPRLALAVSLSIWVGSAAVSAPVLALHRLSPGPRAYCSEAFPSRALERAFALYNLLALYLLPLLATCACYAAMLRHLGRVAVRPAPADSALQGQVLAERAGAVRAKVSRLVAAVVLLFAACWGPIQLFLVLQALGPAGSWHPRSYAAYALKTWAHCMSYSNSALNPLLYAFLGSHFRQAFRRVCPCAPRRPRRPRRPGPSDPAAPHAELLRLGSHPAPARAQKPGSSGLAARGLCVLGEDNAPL
Outline: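 Intracellular calcium mobilization in KISS1R-HEK293 cells was recorded by fluorescence (Ex/Em 480/540) for 3 min following compound addition to cells pre-loaded 1 h with calcium dye.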

[4] = G protein-coupled receptor (GPCR) small molecule agonists, calcium flux assay: HEK293 wild type cell line counter screen (AID 1920065)
Outline: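 In this agonist-mode screen, ATP is the positive control and DMSO the vehicle. Cells grow 18 h before a 1 h dye incubation at 37 C; signal is taken at Ex/Em 480/540 over 3 min.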

[5] = p53 small molecule agonists, cell-based qHTS assay with human liver microsomes (AID 1963577);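 note: p53 response element beta-lactamase reporter cells with liver microsomes plus NADPH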
Outline: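 16 h, 37 C exposure of p53RE-bla cells to compounds with human liver microsomes and NADPH (0.5 mg/mL final each); detection via LiveBLAzer mixture, 2 h dark at room temperature.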

[6] = p53 small molecule agonists, cell-based qHTS assay with rat liver microsomes (AID 1963578)
Outline: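 With rat liver microsomes and NADPH present (0.5 mg/mL final each), p53RE-bla cells are treated with compound for 16 h at 37 C. LiveBLAzer detection mixture is then applied for 2 h at room temperature in the dark.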

[7] = p53 small molecule agonists, cell-based qHTS assay with human liver microsomes: qHTS cell viability counter screen (AID 1963579); note: nearly all actives have a fitted effect of over 45% in size
Outline: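 In this multiplexed counter screen, the reporter plates were subsequently treated with CellTiter-Glo so that cell viability, reflected by luminescence, could be recorded for p53RE-bla cells dosed 16 h with compounds under microsomal activation (HLM and NADPH).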

[8] = p53 small molecule agonists, cell-based qHTS assay with rat liver microsomes: qHTS cell viability counter screen (AID 1963580); note: nearly all actives have a fitted effect of over 45% in size
Outline: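 Intracellular ATP, by CellTiter-Glo luminescence, defines viability. HCT-116 p53RE-bla cells, 4,000 per well, were compound-treated in the presence of rat liver microsomes and NADPH for 16 h at 37 C.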

[9] = p53 small molecule agonists, cell-based qHTS assay: qHTS cell viability counter screen (AID 1963581); note: nearly all actives have a fitted effect of over 45% in size
Outline: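 Compounds are pinned onto HCT-116 p53RE-bla cells and left 16 h at 37 C. Following the reporter FRET read, ATP is quantified by CellTiter-Glo luminescence after 30 min at room temperature.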

[10] = p53 small molecule agonists, cell-based qHTS assay (AID 1963582; active = well fitted activation curve with a large enough effect in the signal ratio in the repeat runs, not every such curve was filed as active; the % refers to the signal ratio)
Outline: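 Agonist activity was scored from beta-lactamase FRET fluorescence in p53RE-bla cells treated 16 h at 37 C with compounds in DMSO, substrate incubation being 2 h at room temperature.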

[11] = target: 5-hydroxytryptamine receptor 2A (Homo sapiens) (UniProt P28223); experiment: 5-hydroxytryptamine receptor 2A (HTR2A) small molecule antagonists, cell-based qHTS assay (AID 1963586); note: nearly all actives have a fitted effect of over 45% in size
Chain of 5-hydroxytryptamine receptor 2A (Homo sapiens) (P28223 whole entry, looked up): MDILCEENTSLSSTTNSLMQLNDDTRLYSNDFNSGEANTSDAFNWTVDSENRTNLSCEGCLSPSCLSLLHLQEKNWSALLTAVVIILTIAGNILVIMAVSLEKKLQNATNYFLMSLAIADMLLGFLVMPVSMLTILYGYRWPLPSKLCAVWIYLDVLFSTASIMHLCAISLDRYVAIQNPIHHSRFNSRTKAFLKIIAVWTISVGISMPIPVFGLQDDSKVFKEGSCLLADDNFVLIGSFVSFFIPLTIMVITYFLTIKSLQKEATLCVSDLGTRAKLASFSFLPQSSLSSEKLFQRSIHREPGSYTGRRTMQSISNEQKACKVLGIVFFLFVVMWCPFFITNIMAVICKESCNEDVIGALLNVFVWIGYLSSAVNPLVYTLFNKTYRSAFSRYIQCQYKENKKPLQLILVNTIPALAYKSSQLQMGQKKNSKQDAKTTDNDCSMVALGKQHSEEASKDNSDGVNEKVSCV
Outline: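 Antagonist-mode intracellular calcium assay: DOI (4 nM) added after 5 min compound pre-incubation at room temperature to dye-loaded HTR2A-CHO cells. Fluorescence followed for 3 min, sampled every second.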

[12] = target: 5-hydroxytryptamine receptor 2A (Homo sapiens) (UniProt P28223); experiment: 5-hydroxytryptamine receptor 2A (HTR2A) small molecule agonists, cell-based qHTS assay (AID 1963587); note: nearly all actives have a fitted effect of over 30% in size
Outline: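 Kinetic calcium-flux fluorescence (2 min, 1 sec intervals) after compound addition in agonist mode. HTR2A-CHO cells were cultured 18 h, then dye-loaded 1 h at 37 C.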

[13] = target: Muscarinic acetylcholine receptor M1 (Homo sapiens) (UniProt P11229); experiment: Cholinergic receptor muscarinic 1 (CHRM1) small molecule antagonists, cell-based qHTS assay (AID 1963588); note: nearly all actives have a fitted effect of over 40% in size
Chain of Muscarinic acetylcholine receptor M1 (Homo sapiens) (P11229 whole entry, looked up): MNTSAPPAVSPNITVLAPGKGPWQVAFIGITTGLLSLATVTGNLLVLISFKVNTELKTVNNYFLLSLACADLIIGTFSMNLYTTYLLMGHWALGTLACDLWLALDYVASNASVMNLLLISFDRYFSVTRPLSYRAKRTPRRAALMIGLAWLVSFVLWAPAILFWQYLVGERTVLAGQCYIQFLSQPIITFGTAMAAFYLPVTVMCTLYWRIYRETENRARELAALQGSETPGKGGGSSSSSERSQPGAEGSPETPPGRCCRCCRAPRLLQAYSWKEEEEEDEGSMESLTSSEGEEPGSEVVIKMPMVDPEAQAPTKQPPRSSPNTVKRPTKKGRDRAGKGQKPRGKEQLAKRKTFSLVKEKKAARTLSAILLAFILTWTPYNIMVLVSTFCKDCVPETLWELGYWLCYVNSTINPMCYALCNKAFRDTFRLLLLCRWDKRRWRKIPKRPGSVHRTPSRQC
Outline: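 CHRM1-CHO calcium-flux assay, antagonist mode. Cells were seeded 18 h, dye-loaded 1 h at 37 C and given compound for 5 min at RT, then acetylcholine was added at 50nM. FDSS fluorescence was read 3 min; 15 concentrations, three runs.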

[14] = target: Muscarinic acetylcholine receptor M1 (Homo sapiens) (UniProt P11229); experiment: Cholinergic receptor muscarinic 1 (CHRM1) small molecule agonists, cell-based qHTS assay (AID 1963589); note: nearly all actives have a fitted effect of over 35% in size
Outline: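 Stable CHRM1-CHO cells (human receptor) were incubated 18 h, dye-loaded for 1 h at 37 C and exposed to test compounds for agonist activity, with calcium-dependent fluorescence followed kinetically.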

[15] = cAMP Responsive Elements (CRE) small molecule antagonists, cell-based qHTS assay (AID 1963591; active = well fitted inhibition curve with a large enough effect in the signal ratio in the repeat runs, not every such curve was filed as active; the % refers to the signal ratio)
Outline: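 qHTS in CRE-bla HEK 293T cells: compound in DMSO, then 0.25 uM NKH477 (final), 3 h at 37 °C/5% CO2; beta-lactamase FRET read-out after 2 h substrate incubation.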

[16] = target: Beta-2 adrenergic receptor (Homo sapiens) (UniProt P07550); experiment: Adrenergic beta2 receptor (ADRB2) small molecule antagonists, cell-based qHTS assay (AID 1963592); note: series mostly up to about 92 µM; nearly all actives have a fitted effect of over 50% in size
Chain of Beta-2 adrenergic receptor (Homo sapiens) (P07550 whole entry, looked up): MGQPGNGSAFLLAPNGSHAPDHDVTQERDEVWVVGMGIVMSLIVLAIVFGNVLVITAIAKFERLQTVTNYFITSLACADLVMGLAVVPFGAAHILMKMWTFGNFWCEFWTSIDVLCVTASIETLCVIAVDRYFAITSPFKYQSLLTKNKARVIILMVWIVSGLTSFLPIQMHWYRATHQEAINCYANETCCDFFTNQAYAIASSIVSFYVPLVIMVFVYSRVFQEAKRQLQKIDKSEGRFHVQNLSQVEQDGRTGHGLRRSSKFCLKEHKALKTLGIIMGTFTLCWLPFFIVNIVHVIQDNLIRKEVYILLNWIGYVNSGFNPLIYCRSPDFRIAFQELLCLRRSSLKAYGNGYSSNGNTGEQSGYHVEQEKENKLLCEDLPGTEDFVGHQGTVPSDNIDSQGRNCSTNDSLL
Outline: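 Cells (CHO, stable ADRB2 overexpression) incubated 18-20hr at 37C; compounds added from DMSO; agonist mix (1nM isoproterenol, 100uM IBMX, 25uM Ro-20-1724) added; 0.5hr RT; d2-cAMP and anti-cAMP-cryptate added; 1hr RT; 665/615 nm read.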

[17] = target: Beta-2 adrenergic receptor (Homo sapiens) (UniProt P07550); experiment: Adrenergic beta2 receptor (ADRB2) small molecule agonists, cell-based qHTS assay (AID 1963593);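 note: CHO cells stably overexpressing human ADRB2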
Outline: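 CHO cells stably over-expressing ADRB2 were plated overnight at 37C, then dosed with compounds plus a stimulation mix containing 100uM IBMX and 25uM Ro-20-1724 for 0.5hr at room temperature. cAMP was measured by HTRF competition, 1hr.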

[18] = target: D(2) dopamine receptor (Homo sapiens) (UniProt P14416); experiment: Dopamine D2 receptor (DRD2) small molecule agonists, cell-based qHTS assay (AID 1963594); note: nearly all actives have a fitted effect of over 35% in size
Chain of D(2) dopamine receptor (Homo sapiens) (P14416 whole entry, looked up): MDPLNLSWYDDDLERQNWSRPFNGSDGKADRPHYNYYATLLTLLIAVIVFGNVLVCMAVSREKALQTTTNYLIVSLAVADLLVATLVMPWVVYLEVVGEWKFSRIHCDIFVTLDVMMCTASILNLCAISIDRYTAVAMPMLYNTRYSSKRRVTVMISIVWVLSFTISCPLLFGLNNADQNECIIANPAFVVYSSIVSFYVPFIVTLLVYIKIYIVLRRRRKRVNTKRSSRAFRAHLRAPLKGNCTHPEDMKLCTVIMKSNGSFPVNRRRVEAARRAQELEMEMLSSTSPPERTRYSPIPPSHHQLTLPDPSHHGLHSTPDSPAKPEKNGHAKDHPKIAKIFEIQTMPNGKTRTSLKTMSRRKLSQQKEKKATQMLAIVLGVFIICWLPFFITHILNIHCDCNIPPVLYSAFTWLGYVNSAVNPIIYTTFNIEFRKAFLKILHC
Outline: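 cAMP accumulation in DRD2-HEK293 cells measured by HTRF after 1 h detection; compounds added 10 min before NKH477 (200nM […]) forskolin-analogue stimulation, 30 min at room temperature, with Ro20-1724 present at 0.1 mM final.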

[19] = target: D(2) dopamine receptor (Homo sapiens) (UniProt P14416); experiment: Dopamine D2 receptor (DRD2) small molecule antagonists, cell-based qHTS assay (AID 1963595; active = well fitted inhibition curve with a large enough effect in the signal ratio in the repeat runs, with a control signal flat; the % refers to the signal ratio)
Outline: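 DRD2-HEK293; 0.1 mM Ro20-1724; cpd 10 min RT; NKH477 200 nM + quinpirole 12 nM, 30 min RT; HTRF cAMP (cAMP-d2/anti-cAMP cryptate), 665/620 nm ratio after 1 h.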

[20] = cAMP Responsive Elements (CRE) small molecule agonists, cell-based qHTS assay (AID 1963590)
Outline: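 FRET-based beta-lactamase readout (LiveBLAzer B/G, 2 h RT) quantified CRE activation in HEK 293T CRE-bla cells after 3 h treatment with DMSO-dissolved compounds.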

Measured: Potency

FC(F)(F)C(Cl)(Cl)Cl
not listed: [20]
inactive: all other assays above

CC(=O)c1sc(C)nc1C
not listed: [15] | [17]
inactive: all other assays above

Cc1cc(O)cc2c1O[C@](C)(CCC[C@H](C)CCC[C@H](C)CCCC(C)C)CC2
not listed: [17] | [19]
inactive: all other assays above

Cc1cc(C)cc(O)c1
not listed: [17] | [20]
inactive: all other assays above

NC(=O)NS(=O)(=O)c1ccc(Cl)cc1
not listed: [17]
inactive: all other assays above

CC(C)OC(=O)C(O)(CC(=O)O)CC(=O)O
not listed: [14] | [16] | [17]
inactive: all other assays above
